# High-throughput results as filed in PubChem BioAssay.
# DT40 TDP1 no CPT – qHTS for Inhibitors of human tyrosyl-DNA phosphodiesterase 1 (TDP1): qHTS in cells in absence of CPT | DT40 Tdp1-/- hTDP1 cells, no CPT, ATP luminescence, 48 h | Potency, µM (titrated, usually from 46.2 µM), inactives show top-dose activity change, negative = growth inhibition, hits mostly inhibitors | hit rate 15% among 420,000 | AID 686978, 2013; also: potency is read from the fitted curve at half-maximal effect; nearly all actives have a fitted effect of over 55% in size
#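 No-CPT arm: Tdp1-/-;hTDP1 DT40 cells (400/well) plus compounds, incubated ≥48 hr at 37 °C. Readout CellTiter-Glo luminescence.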
# HT1080NT lethal – qHTS for induction of synthetic lethality in tumor cells producing 2HG: qHTS for the HT-1080-NT fibrosarcoma cell line. HT-1080-NT fibrosarcoma viability, CellTiter-Glo ATP luminescence, 48 h. Potency, µM (doses to about 46.1 µM), for inactives: at the top dose activity, negative = less viability, usual class: cytotoxic. hit rate 1.6% among 360,000. AID 686970, 2013;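 also: NT is the 2HG producing partner of a matched IDH1 knockdown line; potency is read from the fitted curve at half-maximal effect; 0% = DMSO-treated cells and -100% = media-only wells without cells; nearly all actives have a fitted effect of over 55% in size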
#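 Compounds were tested in concentration-response format on HT-1080-NT cells for 48 hours at 37 degrees C. Cell viability came from CellTiter-Glo luminescence; curves were classified by r2, response magnitude and activity.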
# TDP1 cell CPT – qHTS for Inhibitors of human tyrosyl-DNA phosphodiesterase 1 (TDP1): qHTS in cells in presence of CPT; chicken DT40 Tdp1-/-;hTDP1 cells + 20 nM CPT, ATP luminescence, 48 h; Potency, µM (highest dose often 46.2 µM), without a hit: top-dose activity change, negative = growth inhibition, actives largely listed as inhibitors; hit rate 12% among 420,000; AID 686979, 2013; also: potency is read from the fitted curve at half-maximal effect; nearly all actives have a fitted effect of over 55% in size
#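 Cell growth measured by CellTiter-Glo luminescence after a minimum 48 h, 37 C compound exposure with 20 nM CPT in Tdp1-knockout DT40 cells stably expressing hTDP1, seeded 400/well; qHTS titration format.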
# uPA surface inh – qHTS for Inhibitors of Cell Surface uPA Generation; cell surface uPA generation assay, qHTS; Potency, µM (titrated, usually from 38.3 µM), inactives show at the top dose activity change, negative = inhibition, hits mostly inhibitors; hit rate 0.31% among 330,000; active = well fitted inhibition curve with a large enough effect; inconclusive = small, poorly fitted or top-dose-only effect; inactive = no such curve, though single readings can be large or run the other way; tested in mouse RAW 264.7 cells; also: potency is read from the fitted curve at half-maximal effect; nearly all actives have a fitted effect of over 55% in size
# IL-1B inflam inh – qHTS for Inhibitors of Inflammasome Signaling: IL-1-beta AlphaLISA Primary Screen | THP-1 LPS/ATP IL-1B secretion, AlphaLISA, 16 h; hits give low values | activity change, % at 57.5 µM | hit rate 4.7% among 360,000 | AID 743279, 2014; in the data active = activity change below about -50%; inconclusive = mostly about -30% to -49%
#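 Secreted IL-1B measured by AlphaLISA bead assay after 16 h compound exposure of THP-1 cells; compounds (final up to 57.5 uM) added 1 h before LPS (250 ng/mL) and ATP (1.25 mM) stimulation; lower signal means less secretion.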
# HT1080 IDH1KD tx – qHTS for induction of synthetic lethality in tumor cells producing 2HG: qHTS for the HT-1080-IDH1KD cell line | HT-1080 IDH1 knockdown viability, ATP luminescence, 48 h | Potency, µM (series often up to 46.1 µM), for the others: at the top dose activity, negative = toxicity, usual class: cytotoxic | hit rate 2% among 360,000;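 also: potency is read from the fitted curve at half-maximal effect; 0% = DMSO wells and -100% = cell-free medium wells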
#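 After a 2 h attachment period, IDH1KD HT-1080 cells took pin-transferred compound for 48 h at 37 °C; ATP-based luminescence after 10 min room-temperature reagent incubation reported viability.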
# The depositor's hits bear a star; ? = inconclusive; / = no result given; [ ] = dose if it differs, or a comment. Compounds with a hit are over-represented: about 19% of the library has one in this group of screens. Unless noted, calls follow the shape of the dose curve; as a rule, active = well fitted curve in the direction sought with a large enough effect; inconclusive = small, poorly fitted or top-dose-only effect, or another doubt; inactive = no such curve, though single readings can be large; an effect the other way counts as inactive or inconclusive. Unless noted, % is scaled to controls: 0 for no effect and ±100 for the full control effect.
SMILES,DT40 TDP1 no CPT,HT1080NT lethal,TDP1 cell CPT,uPA surface inh,IL-1B inflam inh,HT1080 IDH1KD tx
CSc1ccc(C(=O)C2CCCN(S(=O)(=O)c3c(C)noc3C)C2)cc1 (centres undefined),?,-1.6%,?,-1.5%,-51.9*,6.7%
CCOC(=O)C1=C(c2ccccc2)Nc2ncnn2C1c1ccc(C(=O)O)cc1 (centres undefined),-7.0%,23.1%,-22.4%,-0.1%,-8.0,20.2%
COc1ccc(NC(=O)C2CCN(c3nc4ccccc4[nH]3)CC2)cc1OC,-3.6%,/,-3.6%,/,/,/
COc1ccccc1CC(=O)Nc1ncc(C)s1,16.4µM*,0.0%,?,-11.1%,5.1,-1.8%
CCOC(=O)c1nnn(-c2nonc2N)c1CS(=O)(=O)c1ccccc1,-5.4%,0.8%,0.1%,-7.7%,11.4,0.2%
COc1ccccc1-c1nnc(Nc2nc3c(OC)cccc3s2)o1,0.731µM*,0.92µM*,0.92µM*,-17.6%,80.6,0.461µM*
Cc1ccc(C(=O)N2CCC(C(=O)NC3CCCC3)CC2)cc1,-13.9%,-1.7%,7.0%,0.0%,17.0,1.6%
CC(C)(C)c1ccc(C(=O)N2CCCN(C(=O)c3ccc(C(C)(C)C)cc3)CC2)cc1,13µM*,15.8%,?,-0.1%,0.0,20.4%
CCN(CC)S(=O)(=O)c1ccc(NC(=O)c2nn(C)c3c2CSc2ccccc2-3)cc1,18.4µM*,/,?,/,/,/
Cc1cccc(NC(=O)CSc2nc3ccc(NC(=O)c4cccs4)cc3s2)c1,8.2µM*,/,13µM*,/,/,/
COc1ccc(NC(C)=O)cc1NC(C)C(=O)Nc1cccc(S(=O)(=O)N2CCOCC2)c1 (centres undefined),-18.1%,-1.0%,-0.2%,26.4%,-9.7,-0.8%
CCC/C=C(\CCC)C(NC(=O)OCC(C)C)c1ccc(C(=O)OC)cc1 (centres undefined),14.6µM*,-2.1%,23.1µM*,8.1%,-4.3,-11.7%
Cn1cnnc1SC(C(=O)Nc1cccc(C(F)(F)F)c1)c1ccccc1 (centres undefined),-24.0%,-22.7%,-19.3%,5.3%,-13.1,-21.0%
COc1cc(=O)n2c(c1C(=O)N(C)Cc1nonc1C)CCN(Cc1ccccc1Cl)CC2,-2.9%,/,4.8%[9.04 µM],/,/,/
COC(=O)[C@@]12C[C@@H](CC(=O)NCCCCc3ccccc3)C(=O)N(Cc3cccc4ccccc34)C1=CCC(C)(C)C2,20.6µM*,?,?,/,?,-28.6%
COc1ccc(CNC(=O)c2cccc(-n3cnc4cccnc43)c2C)cc1,-16.2%,/,-29.4%,/,/,/
CCOc1ccc(-c2nnc(-c3ccncc3)o2)cc1OCC,?,?,-8.6%,-1.5%,-24.8,28.0%
ClC(Cl)c1nnc(-c2ccccc2)c(-c2c[nH]c3ccccc23)n1,?,4.4%,3.66µM*,-8.5%,0.0,0.0%
CC(=O)c1ccc(-c2c(CCO)sc3ccccc23)cc1,?,-21.0%,?,/,23.3,-27.8%
O=C(N/N=C/c1ccsc1)c1cc(-c2cccs2)nc2ccccc12,8.2µM*,?,10.3µM*,?,7.2,?
CC1CCN(c2nc(-c3cccnc3)nc3scc(-c4ccccc4)c23)CC1,-16.9%,-10.1%,?,14.5%,80.6,4.0%
